The whole screen tested about 190,000 compounds, of which about 1,900 (1%) were called active.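 How the source made its calls: active means percentage of spot-positive cells more than 3 SD above its plate mean, without a fluorescence outlier flag or 80% toxicity; inconclusive means no clear call, values can overlap the other calls; inactive means the rest.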 Only a selection was taken, and actives are over-represented in it overall.

This note sets out measurements from PubChem BioAssay AID463193 (University of Pittsburgh Molecular Library Screening Center, 2010).

This test is described as follows: GFP-LC3 puncta formation changes – imaging, high-content, MEF GFP-LC3, primary screen (AID 463193).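 On % cells with GFP-LC3 spots: spot-positive cell cutoff set from DMSO-treated cells.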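 On toxicity: cell loss after 18 h compound exposure.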 The settings on record: autophagy, at 10 µM; % cells with GFP-LC3 spots: stronger effect = higher value; toxicity: measured here: cell loss, nuclei count.
For `CCc1nc(Nc2ccc3nccnc3c2)c2oc3ccccc3c2n1`, the % cells with GFP-LC3 spots was 19% (active) and the toxicity is -4.67%.

For `CCOc1ccc(N(CC(=O)NCCc2ccc(OC)cc2)S(C)(=O)=O)cc1`, the % cells with GFP-LC3 spots is 1.57% (inactive) and the toxicity was determined as -14.4%.

Take `CCNC(=O)COc1cc(C)c(Br)c(C)c1`: the % cells with GFP-LC3 spots is 22.5% (inactive) and the toxicity worked out at 9.49%.

For the compound `C/C(=N/O)c1ccc(N2C(=O)C3C4C=CC(C3C2=O)C2C3C(=O)N(c5ccc(/C(C)=N/O)cc5)C(=O)C3C42)cc1` (stereo not given), the % cells with GFP-LC3 spots was 11.7% (inactive) and the toxicity was 14.4%.

Turning to `O=C(c1ccc2ccccc2n1)N1CCN(c2ccccc2Cl)CC1`, the % cells with GFP-LC3 spots was 4.83% (inactive) and the toxicity is -5.94%.

Turning to `Cn1c(SCC(=O)N2CCCc3ccccc32)nc2ccccc2c1=O`, the % cells with GFP-LC3 spots is 11.1% (active) and the toxicity was 28.2%.

As to `CCOc1ccc(CN2CCN(Cc3ccc(C)o3)CC2CCO)cc1` (stereo not given), the % cells with GFP-LC3 spots is 0.14% (inactive) and the toxicity was -9.23%.

Consider `O=C(OCC1O[C@@H](OC(=O)c2cc(O)c(O)c(O)c2)[C@@H](OC(=O)c2cc(O)c(O)c(O)c2)[C@@H](OC(=O)c2cc(O)c(O)c(O)c2)[C@@H]1OC(=O)c1cc(O)c(O)c(O)c1)c1cc(O)c(O)c(O)c1` (stereo not given in full), for which the % cells with GFP-LC3 spots was 0.427% (inactive) and the toxicity was -40.5%.

Take `CCCOC(=O)c1[nH]c2c(c1C)C(=O)CC(c1cc(OC)c(OC)c(OC)c1)C2` (stereo not given): the % cells with GFP-LC3 spots was 12.1% (inactive) and the toxicity is 15.9%.

In the case of `O=C(O)CC(Cc1ccccc1)C(=O)Nc1ccc([N+](=O)[O-])cc1` (stereo not given), the % cells with GFP-LC3 spots was 1.42% (inactive) and the toxicity came out at -2.46%.

Consider `CCN(CC)S(=O)(=O)c1cc([N+](=O)[O-])ccc1N=Nc1c(O)n(C)c2ccccc12`, for which the % cells with GFP-LC3 spots was 39.2% (active) and the toxicity came to 2.86%.

As to `COC(=O)[C@@H]1CC[C@H](C)[C@@H](c2ccc(C)cc2)N1C(=O)c1ccc(/C=N/O[C@H](C)c2cn([C@@H]3COC[C@H]3O)nn2)cc1`, the % cells with GFP-LC3 spots was 9.78% (inactive) and the toxicity was 5.86%.

Consider `Cc1cc(C)c2c(n1)nn1c(N3CCN(c4cccc(Cl)c4)CC3)cc(C)nc21`, for which the % cells with GFP-LC3 spots was 11.4% (active) and the toxicity worked out at 3.85%.

In the case of `CCCCN(CC)C(=O)c1ccccc1Oc1ccccc1`, the % cells with GFP-LC3 spots is 7.48% (inactive) and the toxicity stood at -0.889%.

In the case of `CCN1C(=O)/C(=C2/Sc3ccccc3N2CCCS(=O)(=O)O)SC1=S`, the % cells with GFP-LC3 spots is 1.02% (inactive) and the toxicity was -10.6%.

As for `COc1cc(/C=N\Nc2ccc([N+](=O)[O-])cn2)ccc1OCC(=O)O`, the % cells with GFP-LC3 spots is 1.45% (inactive) and the toxicity was -6.18%.

Turning to `COc1cccc(NC(=S)N(CCc2c(C)[nH]c3ccccc23)Cc2ccco2)c1`, the % cells with GFP-LC3 spots was 9.78% (inactive) and the toxicity is 16.6%.

Consider `Cc1ccc(NC(=O)c2ccccn2)cc1S(=O)(=O)N1CCOCC1`, for which the % cells with GFP-LC3 spots is 7.19% (inactive) and the toxicity is 21.1%.

For the compound `O=C(c1cccc(C(=O)N2CCc3ccccc32)n1)N1CCc2ccccc21`, the % cells with GFP-LC3 spots is 7.33% (inactive) and the toxicity is 25.5%.

As to `Cc1nn(CC(=O)Nc2ccc(C#N)cc2)c(C)c1[N+](=O)[O-]`, the % cells with GFP-LC3 spots was 2.1% (inactive) and the toxicity worked out at 9.5%.

Take `Cc1nonc1NC(=O)CSc1nc2ccccc2cc1C#N`: the % cells with GFP-LC3 spots was 0.583% (inactive) and the toxicity was -8.81%.

Consider `CN(C)c1ccc(-n2cccc2/C=C2/SC(=Nc3ccc(F)cc3)NC2=O)cc1`, for which the % cells with GFP-LC3 spots was 93.2% (active) and the toxicity is -20.2%.

Turning to `COC(=O)COc1ccc(C2NC(=O)NC(C)=C2C(=O)NCc2ccccc2)cc1OC` (stereo not given), the % cells with GFP-LC3 spots is 0.797% (inactive) and the toxicity turned out to be 20.4%.

Turning to `CCCCN(CC(=O)NC(C)(C)C)C(=O)C(=O)Nc1ccc2c(c1)OCCO2`, the % cells with GFP-LC3 spots was 0.957% (inactive) and the toxicity came out at 5.19%.

`Cc1cc2c(C)nc(N/N=C/c3ccccc3)nc2o1`: the % cells with GFP-LC3 spots is 16.3% (inactive) and the toxicity was 2.3%.

Turning to `CCN1CCN(CC(=O)Nc2sc3c(c2C#N)CCC3)CC1`, the % cells with GFP-LC3 spots is 2.15% (inactive) and the toxicity stood at 4.77%.

`CCCCc1ccc(NC(=S)N2CCCC(CO)C2)cc1` (stereo not given): the % cells with GFP-LC3 spots is 11.5% (inactive) and the toxicity came to 11.5%.

Turning to `N#C/C(=C\c1ccccc1C(F)(F)F)C(=O)Nc1ccccc1F`, the % cells with GFP-LC3 spots was 17.6% (inactive) and the toxicity stood at -10.6%.

On to `COc1ccc(CC(=O)N2N=C(C)CC2(O)C(F)(F)F)cc1` (stereo not given), for which the % cells with GFP-LC3 spots is 1.78% (inactive) and the toxicity came to 0.121%.

In the case of `CCCOc1ccc(NC(=O)C2CCCNC2=O)cc1` (stereo not given), the % cells with GFP-LC3 spots was 12.2% (inactive) and the toxicity is -1.43%.

As for `O=C(Nc1ccccc1C(=O)N1CCCCCC1)c1ccccc1Cl`, the % cells with GFP-LC3 spots was 43.8% (active) and the toxicity is -8.81%.

`Cc1ccc(-c2nnc(-c3ccc(NC(=O)c4cccs4)cc3)o2)cc1`: the % cells with GFP-LC3 spots is 9.58% (inactive) and the toxicity came to -19.8%.

Consider `Cc1cc(C(=O)N/N=C/c2cc([N+](=O)[O-])cc(C)c2O)n[nH]1`, for which the % cells with GFP-LC3 spots is 6.01% (inactive) and the toxicity is 8.83%.

Consider `Cc1cccc(OCCNC(=S)NC(=O)c2cccnc2)c1`, for which the % cells with GFP-LC3 spots is 4.78% (inactive) and the toxicity was 1.96%.

In the case of `CCCC(=O)NC(=S)Nc1ccc(CN2CCOCC2)cc1`, the % cells with GFP-LC3 spots is 10.3% (inactive) and the toxicity was -3.3%.

`O=[N+]([O-])/C(N=Nc1ccccc1)=N\Nc1ccccc1`: the % cells with GFP-LC3 spots was 16.1% (inactive) and the toxicity is 8.32%.

Take `C=CCNc1nc(Nc2ccc(Cl)cc2)nc(OC)n1`: the % cells with GFP-LC3 spots was 0.706% (inactive) and the toxicity is 0.881%.

For the compound `O=C(O)COc1ccc(/C=N/O)cc1Br`, the % cells with GFP-LC3 spots is 17% (inactive) and the toxicity was 9.84%.

As for `COc1ccc(S(=O)(=O)Nc2c(C)n(C)n(-c3ccccc3)c2=O)cc1`, the % cells with GFP-LC3 spots is 4.67% (inactive) and the toxicity turned out to be 4.21%.

On to `CCNC(=O)COC(=O)/C=C/c1c(C)nn(Cc2cccc(OC)c2)c1Cl`, for which the % cells with GFP-LC3 spots is 10.7% (inactive) and the toxicity is 15.5%.

Take `CCCc1nc(NCc2ccc3c(c2)OCO3)c2nnn(Cc3ccccc3Cl)c2n1`: the % cells with GFP-LC3 spots was 15.7% (active) and the toxicity is 5%.

With `N#C/C(=C\C1=C(N2CCOCC2)C(=C\c2ccccc2)/CC1)C(=O)Nc1ccccc1F`, the % cells with GFP-LC3 spots was 94.8% (active) and the toxicity is 9.15%.

For the compound `COC(=O)N/N=C/c1ccc(/C=N/NC(=O)OC)cc1`, the % cells with GFP-LC3 spots is 0.31% (inactive) and the toxicity was -3.93%.

Turning to `COc1ccc(CCc2nnc(CCC(=O)NCc3cnn(-c4ccccc4C)c3)o2)cc1`, the % cells with GFP-LC3 spots was 10.6% (inactive) and the toxicity was -18.2%.

In the case of `CCC(=O)/C=C1\Sc2ccccc2N1CC`, the % cells with GFP-LC3 spots is 7.46% (inactive) and the toxicity is -11.3%.

As to `CC(C)C(=O)Nc1c(O)c2ccccc2[nH]c1=O`, the % cells with GFP-LC3 spots was 0.457% (inactive) and the toxicity turned out to be 5.73%.

On to `CCOC(=O)N1CC=C2C(C#N)=C(N)C(C#N)(C#N)[C@H](c3cccs3)[C@H]2C1`, for which the % cells with GFP-LC3 spots was 11.3% (inactive) and the toxicity was -6.29%.

Take `CC(=O)NC1=NN(C(C)=O)C(C)(c2ccc(C)cc2)S1` (stereo not given): the % cells with GFP-LC3 spots is 4% (inactive) and the toxicity is -6.62%.

On to `COc1ccc2c(c1)CCc1c(C(=O)N3CCCC3)noc1-2`, for which the % cells with GFP-LC3 spots is 25.2% (active) and the toxicity was 71.1%.

As for `O=C(c1ccc(F)cc1)n1cc(C(=S)N2CCOCC2)c2ccccc21`, the % cells with GFP-LC3 spots is 8.35% (inactive) and the toxicity is -13.5%.
